# Experimental data reported in PubChem BioAssay (EPA / NIEHS).
# The source holds several records for some structures; these can differ, active in one and inactive in another. The source made the active and inactive calls. How the source made its calls: active means hit-call score of the fitted dose curve at least 0.9, where 1 is the maximum; inactive means score below 0.9.
# Read-out: CD69, CD69 (gene 969)
# Assay: BSK_SAg_CD69: BioMAP Diversity Plus: SAg Assay for CD69 Biomarker Activity (AID 2283089)
# Conditions: primary human HUVEC with PBMC; actives raise or lower the signal
# Experimental: BSK_SAg is a cell-based, multiplexed-readout assay that uses umbilical vein endothelium and peripheral blood mononuclear cells, a human vascular primary cell co-culture, with measurements taken at 24 hours after chemical dosing in a 96-well plate.BSK_SAg_CD69 is one of 10 assay component(s) measured or calculated from the BSK_SAg assay. It is designed to make measurements of enzyme-linked immunosorbent assay, a form of binding reporter, as detected with fluorescence intensity signals by Enzyme-linked immunosorbent assay technology.Data from the assay component BSK_SAg_CD69 was analyzed into 1 assay endpoint. This assay endpoint, BSK_SAg_CD69, was analyzed with bidirectional fitting relative to DMSO as the negative control and baseline of activity. Using a type of binding reporter, gain or loss-of-signal activity can be used to understand changes in the signaling as they relate to the gene CD69. Furthermore, this assay endpoint can be referred to as a primary readout, because this assay has produced multiple assay endpoints where this one serves a signaling function. To generalize the intended target to other relatable targets, this assay endpoint is annotated to the cytokine intended target family, where the subfamily is inflammatory factor.
# The levels of cell surface (or secreted, indicated by the prefix "s") biomarker endpoints were measured by ELISA. Overt cytotoxicity to cells in confluent adherent cultures (all systems other than the BT system) was assessed by measuring total protein levels using sulforhodamine B (SRB) staining in parallel cultures at the time of biomarker measurements, indicated as SRB endpoints. For proliferation assays for adherent cell types, individual cell types are cultured at sub-confluence and relative cell numbers quantified by SRB staining at time points optimized for each system (48 h: 3C and CASM3C systems; 72 h: BT and HDF3CGF systems; 96 h: SAg system). SRB was performed by staining cells with 0.1% SRB after fixation with 10% TCA and reading wells at 560 nm.Viability and proliferation of PBMC (T cells) was quantified by Alamar Blue reduction for the SAg and BT systems. For PBMC viability (referred to as PBMC Cytotoxicity within the assay endpoint names), cells were plated (75,000/well in a 96-well plate) and then chemical samples added for 1 h before addition of activators, SEB and TSST-1 (20 ng/mL final concentration each). Cells were incubated for 90 h. Then, Alamar Blue (20 uL/well) (Invitrogen, Cat DAL1100) was added for 6 h, and the plates were read with a fluorescence microplate reader at 546/580 nm (excitation/emission). For PBMC proliferation, cells were plated and activated as above but incubated for only 16 h prior to addition of Alamar Blue. Plates were read after 6 h.
Structure (SMILES),outcome,AC50
Nc1c(Cl)cc([N+](=O)[O-])cc1Cl,inactive,–
COP(=O)(OC)C(O)C(Cl)(Cl)Cl (stereo not given),inactive,–
CN(C)[C@@H]1C(=O)C(C(N)=O)=C(O)[C@@]2(O)C(=O)C3=C(O)c4c(O)cccc4[C@@](C)(O)[C@H]3[C@H](O)[C@@H]12,inactive,5.09 µM (active)
CC(C)N(C(=O)SCC(Cl)=C(Cl)Cl)C(C)C,–,36.6 µM (active)
CCC(=NOC/C=C/Cl)C1=C(O)CC(C2CCOCC2)CC1=O (stereo not given),inactive,–
CCCCN(CC)c1c([N+](=O)[O-])cc(C(F)(F)F)cc1[N+](=O)[O-],inactive,–
CCOP(=S)(Oc1cnc(C(C)(C)C)nc1)OC(C)C (stereo not given),–,30 µM (active)
CC1=NNC(=O)N(/N=C/c2cccnc2)C1,inactive,–
CN1COCN(Cc2cnc(Cl)s2)C1=N[N+](=O)[O-],inactive,–
CNC(=O)Oc1cccc2c1OC(C)(C)O2,inactive,–
CC(COc1ccc(Oc2ccccc2)cc1)Oc1ccccn1 (stereo not given),inactive,–
CCCCSP(=O)(SCCCC)SCCCC,–,31.5 µM (active)
CN(C)C(=O)Nc1cccc(C(F)(F)F)c1,inactive,–
Cc1nn(-c2cc(NS(C)(=O)=O)c(Cl)cc2Cl)c(=O)n1C(F)F,inactive,–
COP(=O)(OC)OC(Br)C(Cl)(Cl)Br (stereo not given),–,30.1 µM (active)
COc1ccc(C(=CC(=O)N2CCOCC2)c2ccc(Cl)cc2)cc1OC,–,4.3 µM (active)
CCOP(=S)(OCC)Oc1ccc([N+](=O)[O-])cc1,–,32.4 µM (active)
CCOP(=S)(OCC)Oc1cc(C)nc(C(C)C)n1,inactive,–
Cc1ccn2nc(S(=O)(=O)Nc3c(F)cccc3F)nc2n1,inactive,–
CCOP(=O)(SC(C)CC)N1CCSC1=O (stereo not given),inactive,–

Structure (SMILES),outcome,AC50
C[Si](Cn1cncn1)(c1ccc(F)cc1)c1ccc(F)cc1,inactive,–
COP(=O)(NC(C)=O)SC (stereo not given),inactive,–
CC(C)[C@H](C(=O)O[C@H](C#N)c1cccc(Oc2ccccc2)c1)c1ccc(Cl)cc1,inactive,–
C=C(C)[C@H]1Cc2c(ccc3c2O[C@@H]2COc4cc(OC)c(OC)cc4[C@@H]2C3=O)O1,–,3.97 µM (active)
CSc1nc(NC(C)C)nc(NC(C)C)n1,inactive,–
CN(C)NC(=O)CCC(=O)O,inactive,–
CC(=NC#N)N(C)Cc1ccc(Cl)nc1,inactive,–
C#CC(C)(C)NC(=O)c1cc(Cl)cc(Cl)c1,inactive,–
CC(Oc1cccc(Cl)c1)C(=O)O (stereo not given),inactive,–
CCC(=O)Nc1ccc(Cl)c(Cl)c1,inactive,–
CCOP(=S)(OCC)SCCSCC,inactive,–
CCNc1nc(Cl)nc(NC(C)(C)C#N)n1,inactive,–
CCOP(=S)(OCC)OC(Cl)C(Cl)(Cl)Cl (stereo not given),–,28.6 µM (active)
COc1cc(OC)nc(Sc2cccc(Cl)c2C(=O)O)n1,inactive,–
CCOP(=S)(OCC)Oc1ccc2c(C)c(Cl)c(=O)oc2c1,inactive,–
CC1(C(=O)Nc2ccc(O)c(Cl)c2Cl)CCCCC1,inactive,–
CCCOc1nn(C(=O)NS(=O)(=O)c2ccccc2C(=O)OC)c(=O)n1C,inactive,–
CCCCOC(=O)c1ccccc1C(=O)O,inactive,–
COc1cccc(C(=O)NN(C(=O)c2cc(C)cc(C)c2)C(C)(C)C)c1C,inactive,–
